Several values for one entry are separate records, joined by “and”; a condition that tells them apart may be missing. Identical values can stand only once. Records with an inconclusive call do not appear. More than one record can exist for a structure, and the calls need not agree. Activity calls are given as the source filed them. How the source made its calls, unless noted: active means hit-call score of the fitted dose curve at least 0.9, where 1 is the maximum; inactive means score below 0.9.
Experiments:
[1] = read-out: TIMP metallopeptidase inhibitor 2 (TIMP2), TIMP2 (gene 7077); assay: BSK_hDFCGF_TIMP2: BioMAP Diversity Plus: hDFCGF Assay for TIMP metallopeptidase inhibitor 2 (TIMP2) Biomarker Activity (AID 2284289); details: primary human foreskin fibroblasts
Procedure, shortened: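 Primary human foreskin fibroblasts in the hDFCGF system, dosed for 24 h; TIMP-2 level measured by ELISA, fitted in the positive direction against DMSO; cytotoxicity checked in parallel by sulforhodamine B total protein staining.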

[2] = read-out: Thrombomodulin, THBD (gene 7056); assay: BSK_LPS_Thrombomodulin: BioMAP Diversity Plus: LPS Assay for Thrombomodulin Biomarker Activity (AID 2284296); details: outcome: primary human HUVEC with PBMC unless noted
Procedure, shortened: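 Human umbilical vein endothelial cells co-cultured with PBMC and stimulated with LPS; cell-surface thrombomodulin measured by ELISA 24 hours after compound. Gain or loss versus DMSO; cytotoxicity checked by SRB staining in parallel cultures.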

CD69, CD69 (gene 969) = assay: BSK_LPS_CD69: BioMAP Diversity Plus: LPS Assay for CD69 Biomarker Activity (AID 2284303); details: primary human HUVEC with PBMC
Procedure, shortened: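 Human umbilical vein endothelial cells co-cultured with PBMC under LPS stimulation, chemical exposure 24 h; cell-surface CD69 measured by ELISA and fitted in the positive direction versus DMSO.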

[3] = IUF_NPC2c_oligodendrocyte_migration_120hr: Leibniz Research Institute for Environmental Medicine (IUF) 120-hour Neural Progenitor Cell Migration Assay for Oligodendrocyte Migration (NPC2c) (AID 2284297);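 further: O4-positive oligodendrocyte migration distance divided by radial glia migration distance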
Procedure, shortened: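 Exposure runs 5 days from differentiation onset at 37C, seven concentrations plus solvent control, DMSO at most 0.1%, applied to primary hNPC spheres on laminin. After fixation, O4 immunostaining gives oligodendrocyte distance from the sphere core, relative to radial glia migration.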

[4] = IUF_NPC2a_radial_glia_migration_120hr: Leibniz Research Institute for Environmental Medicine (IUF) 120-hour Neural Progenitor Cell Migration Assay for Radial Glia Migration (NPC2a) (AID 2284298)
Procedure, shortened: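 Migration distance in um, sphere core edge to migration-area edge, derived by nuclei-density algorithm from Hoechst images after 120 h compound exposure. Primary hNPC spheres differentiated on poly-D-lysine/laminin in N2 medium, 37C; medium half-replaced day 3.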

[5] = IUF_NPC2a_radial_glia_migration_72hr: Leibniz Research Institute for Environmental Medicine (IUF) 72-hour Neural Progenitor Cell Migration Assay for Radial Glia Migration (NPC2a) (AID 2284299)
Procedure, shortened: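 Primary hNPC spheres, fetal brain GW 16-19, on PDL/laminin; DMEM/F12 3:1 + 1% N2. Compound dosed day 0, 7 conc. + SC, half-medium refresh day 3. 72 h brightfield, migration distance core-to-front (um), 4 directions averaged.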

[6] = IUF_NPC2b_neuronal_migration_120hr: Leibniz Research Institute for Environmental Medicine (IUF) 120-hour Neural Progenitor Cell Migration Assay for Neuron Migration (NPC2b) (AID 2284300)
Procedure, shortened: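 TUBB3-positive neurons are imaged after 120 h of differentiation, and their mean distance from the sphere edge is normalised to radial glia migration. Single 0.3 mm fetal hNPC spheres on poly-D-lysine/laminin received 7 compound concentrations, ≤0.1% DMSO, refreshed at day 3.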

[7] = IUF_NPC3_neuronal_differentiation_120hr: Leibniz Research Institute for Environmental Medicine (IUF) 120-hour Neuronal Differentiation Assay (NPC3) (AID 2284301)
Procedure, shortened: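 Single 0.3 mm neurospheres from human fetal cortex were plated in differentiation medium containing test compound. Medium was half-replaced on day 3. After 120 h cells were fixed, immunostained and imaged, and neuronal fraction was scored against DMSO control.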

[8] = IUF_NPC4_neurite_length_120hr: Leibniz Research Institute for Environmental Medicine (IUF) 120-hour Neuronal Morphology Assay for Neurite Length (NPC4) (AID 2284302)
Procedure, shortened: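 Read-out is mean neurite length in µm of TUBB3-positive neurons, skeletonized from high-content fluorescence images after 120 h. Single 0.3 mm primary human neural progenitor spheres differentiated on poly-D-lysine/laminin under continuous compound exposure; DMSO was baseline.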

[9] = IUF_NPC4_neurite_area_120hr: Leibniz Research Institute for Environmental Medicine (IUF) 120-hour Neuronal Morphology Assay for Neurite Area (NPC4) (AID 2284305; active means hit-call score of the fitted dose curve at least 0.9, where 1 is the maximum)
Procedure, shortened: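 Neurite area is read out as the mean pixel area, excluding nuclei, of skeletonized TUBB3-positive neurons imaged after 120 h. Primary human neural progenitor spheres differentiated on poly-D-lysine/laminin with compound present from day 0. Activity was referenced to DMSO controls.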

[10] = IUF_NPC2-5_cytotoxicity_72hr: Cytotoxicity Assessment at 72 hours in the Leibniz Research Institute for Environmental Medicine (IUF) Neural Progenitor Cell Migration and Differentiation Assay for Cytotoxicity (NPC2-5) (AID 2284306; active means hit-call score of the fitted dose curve at least 0.9, where 1 is the maximum;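 further: LDH release into supernatant measured by resorufin fluorescence marking membrane damage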)
Procedure, shortened: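 Membrane integrity loss was scored from fluorescence (RFU) of resorufin generated by LDH in culture supernatant, 72 h after dosing. Differentiating human progenitor spheres received seven serial compound concentrations alongside a solvent control.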

[11] = IUF_NPC2-5_cytotoxicity_120hr: Cytotoxicity Assessment at 120 hours in the Leibniz Research Institute for Environmental Medicine (IUF) Neural Progenitor Cell Migration and Differentiation Assay (NPC2-5) (AID 2284307; active means hit-call score of the fitted dose curve at least 0.9, where 1 is the maximum;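 on AC50: LDH released into supernatant as membrane damage marker via resorufin fluorescence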)
Procedure, shortened: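 Membrane-integrity loss measured as LDH activity in medium supernatant via resazurin-to-resorufin fluorescence after 120 h exposure. hNPC spheres from GW 16-19 fetal cortex differentiated on poly-D-lysine/laminin, 37C, medium half-refreshed day 3; seven concentrations, DMSO max 0.1%.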

[12] = IUF_NPC2-5_cell_number_120hr: Cell Number Assessment at 120 hours in the Leibniz Research Institute for Environmental Medicine (IUF) Neural Progenitor Cell Migration and Differentiation Assay (NPC2-5) (AID 2284308);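 further: count of Hoechst-stained nuclei in migration zone around plated human neural progenitor spheres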
Procedure, shortened: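 Counting of all Hoechst-stained nuclei in the migration area at 120 h, versus DMSO control. Primary hNPC spheres differentiated on poly-D-lysine/laminin in N2 medium at 37C, dosed from day 0 (7 concentrations, DMSO ≤0.1%), half-refed day 3.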

[13] = IUF_NPC5_oligodendrocyte_differentiation_120hr: Leibniz Research Institute for Environmental Medicine (IUF) 120-hour Oligodendrocyte Differentiation Assay (NPC5) (AID 2284304; active means hit-call score of the fitted dose curve at least 0.9, where 1 is the maximum;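 further: primary human fetal neural progenitor spheres plated to migrate and differentiate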)
Procedure, shortened: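 Oligodendrocyte differentiation scored as O4-positive cells, found by CNN image analysis, as percent of Hoechst-stained nuclei in the migration area. Scoring followed 5 days of exposure of plated hNPC neurospheres differentiating in DMEM/F12 N2 medium at 37C, with compound refreshed at day 3.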

[14] = read-out: Interleukin-1 alpha (IL1a), IL1A (gene 3552); assay: BSK_IMphg_IL1a: BioMAP Diversity Plus: IMphg Assay for Interleukin-1 alpha (IL1a) Biomarker Activity (AID 2284290); details: primary human endothelial cells with macrophages
Procedure, shortened: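 Human venular endothelial cells co-cultured with macrophages, IMphg system. IL-1α is measured by ELISA 24 h after dosing and fitted in the positive direction against DMSO. Cytotoxicity is assessed by SRB staining of parallel cultures.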

[15] = read-out: E-selectin (Homo sapiens) (UniProt P16581); assay: BSK_IMphg_ESelectin: BioMAP Diversity Plus: IMphg Assay for Eselectin Biomarker Activity (AID 2284291); details: primary human endothelial cells with macrophages
Procedure, shortened: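 Human venular endothelial cell–macrophage co-culture, E-selectin measured by ELISA 24 h after chemical dosing. Signal fitted in the positive direction against DMSO as negative control and baseline.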

[16] = BSK_IMphg_SRB: Viability Assessment in the BioMAP Diversity Plus: IMphg Assay (AID 2284292); details: primary human endothelial cells with macrophages;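 further: measured one day after compound addition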
Procedure, shortened: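 Human venular endothelial cells with macrophages, 24 h after chemical dosing; total protein by 0.1% SRB staining after 10% TCA fixation, read at 560 nm. Positive-direction fitting versus DMSO baseline.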

[17] = read-out: Macrophage colony-stimulating factor (MCSF), CSF1 (gene 1435); assay: BSK_IMphg_MCSF: BioMAP Diversity Plus: IMphg Assay for Macrophage colony-stimulating factor (MCSF) Biomarker Activity (AID 2284293); details: primary human endothelial cells with macrophages
Procedure, shortened: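 Co-culture of human venular endothelial cells and macrophages, 24 hours of chemical exposure. M-CSF quantified by ELISA, with parallel SRB total-protein staining for cytotoxicity; activity fitted relative to DMSO.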

[18] = read-out: Interleukin-10 (IL10), IL10 (gene 3586); assay: BSK_IMphg_IL10: BioMAP Diversity Plus: IMphg Assay for Interleukin-10 (IL10) Biomarker Activity (AID 2284294); details: primary human endothelial cells with macrophages
Procedure, shortened: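 Human venular endothelial cells cocultured with macrophages, dosed 24 h; IL-10 measured by ELISA, activity relative to DMSO. Cytotoxicity assessed in parallel cultures by sulforhodamine B total-protein staining.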

[19] = BSK_IMphg_SRB.Mphg: Macrophage Viability Assessment in the BioMAP Diversity Plus: IMphg Assay (AID 2284295); details: primary human endothelial cells with macrophages
Procedure, shortened: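 Venular endothelial cells co-cultured with macrophages, read 24 h after dosing. Total protein measured by 0.1% SRB staining after 10% TCA fixation, absorbance at 560 nm. Fitted in positive direction against DMSO baseline.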

Measured: AC50

E-selectin (Homo sapiens), sequence (P16581 whole entry, looked up): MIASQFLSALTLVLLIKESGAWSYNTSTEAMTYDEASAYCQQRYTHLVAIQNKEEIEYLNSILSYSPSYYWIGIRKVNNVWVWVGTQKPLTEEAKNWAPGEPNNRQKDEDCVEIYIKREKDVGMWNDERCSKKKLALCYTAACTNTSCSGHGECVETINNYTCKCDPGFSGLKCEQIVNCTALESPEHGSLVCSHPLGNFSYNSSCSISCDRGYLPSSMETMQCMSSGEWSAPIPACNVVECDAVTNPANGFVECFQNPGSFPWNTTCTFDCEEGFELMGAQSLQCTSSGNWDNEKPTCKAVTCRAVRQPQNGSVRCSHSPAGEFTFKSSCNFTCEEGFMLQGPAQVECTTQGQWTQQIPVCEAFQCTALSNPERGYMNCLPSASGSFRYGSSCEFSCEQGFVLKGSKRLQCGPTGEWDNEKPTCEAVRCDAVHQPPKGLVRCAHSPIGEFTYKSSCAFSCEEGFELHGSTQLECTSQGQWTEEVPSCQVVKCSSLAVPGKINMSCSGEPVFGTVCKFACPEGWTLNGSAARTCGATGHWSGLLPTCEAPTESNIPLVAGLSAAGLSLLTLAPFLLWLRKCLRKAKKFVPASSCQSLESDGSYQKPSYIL

CC(=O)OC(c1ccccc1)C(Cl)(Cl)Cl (stereo unspecified)
inactive: [1] | [2] | CD69, CD69 (gene 969)

COC(=O)Cc1ccccc1
active: [2] 2180 nM
inactive: [1] | [2] inactive [setting not given] | CD69, CD69 (gene 969)

COP(=O)(OC)O/C(=C\Cl)c1cc(Cl)c(Cl)cc1Cl
inactive: [10]
active: [3] 603 nM | [4] 638 nM | [5] 1030 nM | [6] 785 nM | [7] 988 nM | [8] 466 nM | [9] 675 nM | [11] 5390 nM | [12] 356 nM

CCOP(=S)(OCC)Oc1nc(Cl)c(Cl)cc1Cl
inactive: [3] | [4] | [5] | [6] | [7] | [8] | [13] | [9] | [10] | [11] | [12]

O=C(O)CCC(F)(C(F)(F)F)C(F)(F)F
inactive: [1] | [14] | [15] | [16] | [17] | [18] | [19] | [2] | CD69, CD69 (gene 969)

O=C(O)C(F)(F)C(F)(F)C(F)(F)C(F)(F)C(F)(F)C(F)(F)F
inactive: [1] | [14] | [15] | [16] | [17] | [18] | [19] | [2] | CD69, CD69 (gene 969)

O=C(O)C(F)(F)C(F)(F)C(F)(F)C(F)(F)C(F)(F)C(F)(F)C(F)(F)C(F)(F)C(F)(F)C(F)(F)F
inactive: [14] | [15] | [16] | [17] | [18] | [19] | [2] | CD69, CD69 (gene 969)
active: [1] 6.09 µM and 5.21 µM | CD69, CD69 (gene 969) 3330 nM
